These results are taken from PubChem BioAssay.

Each structure is given as a SMILES string. The source made the active and inactive calls.

For one test, the target named is Albumin (Bos taurus) (UniProt P02769). Nature of the test: compounds binding labelled BSA control protein – biochemical, small-molecule microarray, Alexa647 label, 635/667 nm fluorescence, artefact control for SMM control protein annotation, profiling panel (AID 1118).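 Further: score merges 667 nm emission intensity and signal-to-noise per printed compound spot.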 The settings on record: BSA-A647 binding, fluorescence 635 nm, higher = more signal.
Chain of Albumin (Bos taurus) (P02769 whole entry, looked up): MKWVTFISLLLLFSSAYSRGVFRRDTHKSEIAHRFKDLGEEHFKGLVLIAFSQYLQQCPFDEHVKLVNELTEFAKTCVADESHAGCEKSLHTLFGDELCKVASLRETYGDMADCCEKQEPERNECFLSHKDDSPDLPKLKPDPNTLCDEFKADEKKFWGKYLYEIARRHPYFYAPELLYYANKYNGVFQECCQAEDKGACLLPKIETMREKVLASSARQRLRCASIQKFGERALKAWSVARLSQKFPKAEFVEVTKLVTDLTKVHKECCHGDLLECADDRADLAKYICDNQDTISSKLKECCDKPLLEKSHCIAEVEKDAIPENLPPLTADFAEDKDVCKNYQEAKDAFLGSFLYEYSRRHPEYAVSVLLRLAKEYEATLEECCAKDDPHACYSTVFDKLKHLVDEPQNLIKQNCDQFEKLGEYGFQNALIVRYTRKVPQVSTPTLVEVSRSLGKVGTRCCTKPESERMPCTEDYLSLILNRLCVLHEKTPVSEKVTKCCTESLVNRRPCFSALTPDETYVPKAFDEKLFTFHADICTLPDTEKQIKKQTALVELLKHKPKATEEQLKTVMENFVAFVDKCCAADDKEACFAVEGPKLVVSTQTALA
`COC(=O)C(CC#Cc1ccc2c(c1)[C@]1(C(=O)N2)[C@H](c2ccc(O)cc2)N2[C@H](c3ccccc3)[C@H](c3ccccc3)OC(=O)[C@H]2[C@@H]1C(=O)N1CCc2cc(OC)c(OC)cc2C1)C(=O)OC`: the composite z-score is -0.1.
Same read-out and setting: the result for `C=CCNC(=O)[C@@H]1[C@H]2C(=O)O[C@H](c3ccccc3)[C@H](c3ccccc3)N2[C@H](c2ccccc2OCCO)[C@@]12C(=O)N(C(=O)OCCOC)c1ccc(C#CCCO)cc12` reads 0.538.
As to `COc1ccc(CCNC(=O)[C@@]2(Sc3ccc(C)cc3)CC(=O)N(Cc3cc(C(F)(F)F)cc(C(F)(F)F)c3)[C@@H]2c2ccc(CO)cc2)cc1`, the composite z-score is -0.391.
On the same count and under the same terms, with `Cc1ccccc1C(O)C1C=CC2C(=O)N(c3ccccc3)C(=O)C2N1Nc1ccccc1F` (stereo not given) the figure was 1.03; with `NCCCC[C@@H]1NC(=O)[C@H]2C[C@@H](C(=O)NCc3ccc(F)cc3)[C@@H](c3cccc(OCCO)c3)N2C1=O`, -0.364; with `Cc1c(NC(=O)/C(C#N)=C/c2ccc(Cl)cc2)c(=O)n(-c2ccccc2)n1C`, 0.87.
Still for that read-out and setting: with `[N-]=[N+]=NCc1ccccc1C[C@]1(C(=O)N2CCOCC2)N=C(c2ccc(OCCCO)cc2)O[C@H]1c1ccccc1CN=[N+]=[N-]` the figure was 0.954; with `CCC(CC)C(O)C1C=CC2C(=O)N(C)C(=O)C2N1N1CCCCC1` (stereo not given), 0.999.
`COCCOC(=O)N1C(=O)[C@@]2(c3cc(C#Cc4ccc(OC)cc4)ccc31)[C@H](c1ccc(OCCO)cc1)N1[C@H](c3ccccc3)[C@H](c3ccccc3)OC(=O)[C@H]1[C@@H]2C(=O)N1CCCCCCC1`: the composite z-score came to 0.807.

Tested on in the next test: not listed separately
The test is described as follows: probe aXIP binding to arrayed compounds – biochemical, NeuroSMM set, 635/667 nm fluorescence, primary screen (AID 1119).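 Further: probe is the protein aXip251-270 applied at 1 µg/mL to compound-printed slides; binding of probe to printed compounds measured as 667 nm fluorescence plus signal to noise.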 As to conditions: small-molecule microarray, higher = more signal, called active from +8 up or from −8 down.
Consider `NC(=O)NCC#Cc1ccc2c(c1)[C@]1(C(=O)N2)[C@H](C(=O)N2CCCCCCC2)[C@H]2C(=O)O[C@H](c3ccccc3)[C@H](c3ccccc3)N2[C@@H]1c1ccc(O)cc1`, for which the composite Z-score was -0.573 (inactive).
On the same count and under the same terms, the result for `COCCOC(=O)N1C(=O)[C@@]2(c3cc(C#CC4=CCCCC4)ccc31)[C@H](C(=O)N1CCN(c3ncccn3)CC1)[C@H]1C(=O)O[C@H](c3ccccc3)[C@H](c3ccccc3)N1[C@@H]2c1ccccc1OCCO` reads 0.0421 (inactive); that for `COCCOC(=O)N1C(=O)[C@@]2(c3cc(C#CC4(O)CCCCCC4)ccc31)[C@H](c1ccccc1OCCO)N1[C@H](c3ccccc3)[C@H](c3ccccc3)OC(=O)[C@H]1[C@@H]2C(=O)N1CCCCCCC1`, 0.961 (inactive); that for `CCCCC=C[C@@H](NC(=O)c1ccc(C(F)(F)F)cc1)c1ccccc1`, 0.734 (inactive).
Same read-out and setting: with `C=CCC(OC(C)=O)[C@@H]1[C@@H](N(Cc2ccc(-c3ccccc3)cc2)C(=O)c2ccc(C)cc2)c2cc(OCCCO)ccc2N1C(=O)c1ccc2ccccc2c1` (stereo not given in full) the figure was -0.46 (inactive).
For the compound `CCCCC(=C=CC[C@@H](O)c1cccc(OCCO)c1)CCO`, the composite Z-score was -0.462 (inactive).
Turning to `CCOC(=O)C[C@H]1[C@H](OC(=O)Cc2ccc3c(c2)OCO3)[C@@H](NC(=O)c2ccccc2)c2cc(OCCCO)ccc2N1C(=O)Cc1ccc(OC)cc1`, the composite Z-score is -0.751 (inactive).
Still for that read-out and setting: with `CCCCN1CC=CC23O[C@@H]4C=CCOC(=O)[C@@H]4[C@H]2C(=O)N(C(CO)C(C)C)[C@@H]3C1=O` (stereo not given in full) the figure was -0.0632 (inactive); with `COC(=O)[C@@]1(Cc2ccc(OC)cc2)[C@@H]2[C@@H](CC(=O)[C@H]2CC(=O)C(=O)N2CCCC2)CN1C(=O)c1ccccc1`, -0.766 (inactive); with `COC(=O)c1c(CC[C@@H](CO)NC(=O)N[C@@H](Cc2ccccc2)Cn2cc(-c3cncn3C)nn2)oc(C(C)=O)c1C(=O)OC`, 0.047 (inactive).
Still for that read-out and setting: the result for `C=CCC(OC(C)=O)[C@@H]1[C@@H](N(Cc2ccc(-c3cccc(C(F)(F)F)c3)o2)C(=O)c2cccc3ccccc23)c2cc(OCCCO)ccc2N1C(=O)c1ccc2ccccc2n1` (stereo not given in full) reads -0.116 (inactive); that for `CC(=O)NCCCC[C@@H]1NC(=O)[C@H]2C[C@@H](C(=O)NCCCCCC[N+](C)(C)C)[C@@H](c3ccc(O)cc3)N2C1=O`, 0.285 (inactive); that for `N#Cc1ccc(C(O)C2C=CC3C(=O)NC(=O)C3N2Nc2ccccn2)cc1` (stereo not given), -0.483 (inactive).
With `C=CCNC(=O)[C@H]1[C@@H]2C(=O)O[C@@H](c3ccccc3)[C@@H](c3ccccc3)N2[C@@H](c2ccccc2OCCO)[C@]12C(=O)N(C(=O)OCCOC)c1ccccc12`, the composite Z-score is -0.104 (inactive).
For the compound `C=CC[C@]1(C(=O)NCc2ccccc2)COC(c2ccc(OCCCO)cc2)=N1`, the composite Z-score was 3.11 (inactive).
Same read-out and setting: the result for `COc1cc2c(cc1O)C(C1CC1)N(Cc1ccc([N+](=O)[O-])o1)CC2` (stereo not given) reads 0.676 (inactive).
Same read-out and setting: the result for `CCOC(=O)C[C@H]1[C@H](OC(=O)c2ccc(C(=O)c3ccccc3)cc2)[C@@H](NC(=O)c2ccc3ccccc3c2)c2cc(OCCCO)ccc2N1C(=O)c1ccc2ccccc2n1` reads 0.159 (inactive); that for `CC(C)(C)N1CC=CC23O[C@@H]4/C=C\CCCOC(=O)C4[C@H]2C(=O)N(CCCCCCO)[C@@H]3C1=O` (stereo not given in full), -0.617 (inactive); that for `CCC[C@@H]1C=C(C(=O)OCC)[C@H](c2ccccc2)N1S(=O)(=O)c1ccc(C)cc1`, 0.142 (inactive).
Still for that read-out and setting: the result for `O=C1OCCC=C[C@H]2OC34C=CCN(CCN5CCOCC5)C(=O)[C@H]3N(CCCO)C(=O)[C@@H]4C12` (stereo not given in full) reads 1.11 (inactive).
Regarding `CCOC(=O)C1=C[C@@H](C(C)(C)C)N(S(=O)(=O)c2ccc(C)cc2)[C@H]1c1ccccc1Cl`, the composite Z-score is 0.102 (inactive).
On the same count and under the same terms, the result for `C[C@H]1C2[C@H](Cc3ccccc3)NC(=O)[C@]23C(=O)NCC(=O)N2CCC[C@H]2C(=O)NC/C=C\C/C=C/C3[C@@H]2O[C@]12C` (stereo not given in full) reads -0.403 (inactive).
For the compound `COc1ccc([Si](C)(C)[C@@H]2[C@@H](CCO)O[C@]3(C(=O)N(Cc4ccccc4)c4ccc(N5C(=O)c6ccccc6Oc6ccccc65)cc43)[C@H]2C)cc1`, the composite Z-score was 0.304 (inactive).
On to `COCCOC(=O)N1C(=O)[C@@]2(c3ccccc31)[C@H](C(N)=O)[C@H]1C(=O)O[C@H](c3ccccc3)[C@H](c3ccccc3)N1[C@@H]2c1ccc(OCCO)cc1`, for which the composite Z-score was 1.32 (inactive).
For `COCCCNC(=O)[C@@H]1c2ccccc2C(=O)N(Cc2cc(C(F)(F)F)cc(C(F)(F)F)c2)[C@H]1c1ccc(CO)cc1`, the composite Z-score was -0.0722 (inactive).
Still for that read-out and setting: the result for `NCCCC[C@@H]1NC(=O)[C@H]2C[C@@H](C(=O)NCc3ccc(F)cc3)[C@@H](c3ccc(O)cc3)N2C1=O` reads 0.744 (inactive); that for `CC(C)C[C@@H]1NC(=O)[C@H]2C[C@@H](C(=O)NCCCCCNC(=O)CS)[C@@H](c3ccc(O)cc3)N2C1=O`, 0.0136 (inactive).
Turning to `COC(=O)C(CC#Cc1ccc2c(c1)[C@]1(C(=O)N2)[C@H](c2ccc(O)cc2)N2[C@H](c3ccccc3)[C@H](c3ccccc3)OC(=O)[C@H]2[C@@H]1C(=O)N1CCc2cc(OC)c(OC)cc2C1)C(=O)OC`, the composite Z-score is 0.33 (inactive).
Same read-out and setting: the result for `C=CCNC(=O)[C@@H]1[C@H]2C(=O)O[C@H](c3ccccc3)[C@H](c3ccccc3)N2[C@H](c2ccccc2OCCO)[C@@]12C(=O)N(C(=O)OCCOC)c1ccc(C#CCCO)cc12` reads -0.0086 (inactive); that for `COc1ccc(CCNC(=O)[C@@]2(Sc3ccc(C)cc3)CC(=O)N(Cc3cc(C(F)(F)F)cc(C(F)(F)F)c3)[C@@H]2c2ccc(CO)cc2)cc1`, -0.669 (inactive).
Same read-out and setting: the result for `Cc1ccccc1C(O)C1C=CC2C(=O)N(c3ccccc3)C(=O)C2N1Nc1ccccc1F` (stereo not given) reads 0.805 (inactive); that for `NCCCC[C@@H]1NC(=O)[C@H]2C[C@@H](C(=O)NCc3ccc(F)cc3)[C@@H](c3cccc(OCCO)c3)N2C1=O`, 0.125 (inactive).
On to `Cc1c(NC(=O)/C(C#N)=C/c2ccc(Cl)cc2)c(=O)n(-c2ccccc2)n1C`, for which the composite Z-score was 1.5 (inactive).
Still for that read-out and setting: the result for `[N-]=[N+]=NCc1ccccc1C[C@]1(C(=O)N2CCOCC2)N=C(c2ccc(OCCCO)cc2)O[C@H]1c1ccccc1CN=[N+]=[N-]` reads -0.161 (inactive); that for `CCC(CC)C(O)C1C=CC2C(=O)N(C)C(=O)C2N1N1CCCCC1` (stereo not given), -0.175 (inactive).
On the same count and under the same terms, with `COCCOC(=O)N1C(=O)[C@@]2(c3cc(C#Cc4ccc(OC)cc4)ccc31)[C@H](c1ccc(OCCO)cc1)N1[C@H](c3ccccc3)[C@H](c3ccccc3)OC(=O)[C@H]1[C@@H]2C(=O)N1CCCCCCC1` the figure was 1.44 (inactive).
